Source: PubChem BioAssay
RGS4 inhibitor = Inhibitors of Regulator of G Protein Signaling (RGS) 4: qHTS. 0.039% of 390,000 active. AID 504845, 2011. Transcreener GDP fluorescence polarization, RGS4-accelerated GTP hydrolysis. Potency, µM (titrated, usually from 114 µM), inactives show at the top dose activity change, negative = inhibition, hits mostly inhibitors. Regulator of G-protein signaling 4 (Homo sapiens), P49798; further: on the % scale 0 is the no-effect control and ±100 the full control effect; nearly all actives have a fitted effect of over 75% in size
Target sequence (P49798 whole entry, looked up): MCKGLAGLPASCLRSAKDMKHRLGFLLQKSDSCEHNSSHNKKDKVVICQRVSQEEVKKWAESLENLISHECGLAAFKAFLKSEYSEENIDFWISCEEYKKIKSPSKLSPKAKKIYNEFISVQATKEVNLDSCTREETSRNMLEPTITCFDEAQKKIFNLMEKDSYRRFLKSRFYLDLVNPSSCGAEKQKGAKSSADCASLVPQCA
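MLSMR compounds (23 nl, pin-transferred) preincubated 10 min at room temperature with a 500nM (2x) first reagent, then RGS4 at 900nM (2x) plus Transcreener GDP mix added; fluorescence polarization (620/688 nm) read before and after 90 min at 30 °C.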
KB-3-1 tox = qHTS assay for MDR1-selective chemotherapeutics: Primary screen using the parental adenocarcinoma cell KB-3-1; Potency, µM (top dose mostly 46.1 µM), usual class: cytotoxic; 1.4% of 400,000 active; KB-3-1 viability, CellTiter-Glo ATP luminescence, 72 h; further: on the % scale 0 is the no-effect control and ±100 the full control effect; nearly all actives have a fitted effect of over 60% in size
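Screening of KB-3-1 cells (DMEM, 10% FBS, phenol-red free) ran from lowest to highest compound concentration; after 72 h at 37 °C viability was read luminescently and curves fitted.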
MCF10A rereplic = A quantitative high throughput screen for small molecules that induce DNA re-replication in MCF 10a normal breast cells | Potency, µM (titrated, usually from 46.1 µM), for inactives: top-dose activity, positive = re-replication, usual class: activators | MCF 10A DNA re-replication, Hoechst nuclear intensity, 48 h | AID 624296, 2012 | 2.9% of 350,000 active; further: % of control where 0% means no effect; nearly all actives have a fitted effect of over 50% in size
KB-V1 MDR tox = qHTS assay for MDR1-selective chemotherapeutics: Primary screen using the drug-selected MDR subline cells KB-V1; KB-V1 MDR cells viability, CellTiter-Glo, 72 h; Potency, µM (top dose mostly 46.1 µM), usual class: cytotoxic; 3.4% of 400,000 active; further: on the % scale 0 is the no-effect control and ±100 the full control effect; nearly all actives have a fitted effect of over 60% in size
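Compound-treated KB-V1 multidrug-resistant cells, 72 h, 37 degrees C; viability by CellTiter-Glo. Fitted qHTS curves give the values.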
SW480 rerep = A quantitative high throughput screen for small molecules that induce DNA re-replication in SW480 colon adenocarcinoma cells; Potency, µM (top dose mostly 46.1 µM), for the others: top-dose re-replication activation, most hits filed as activators; SW480 DNA re-replication, Hoechst DNA content imaging, 48 h; AID 624297, 2012; 1.8% of 340,000 active; further: % of control where 0% means no effect; nearly all actives have a fitted effect of over 55% in size
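Compounds, transferred as 23 nL by pin tool, were incubated with cells for 48 hr; DNA content per nucleus was then quantified by Hoechst staining and fluorescence plate imaging.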
PTAP TSG101 blk = qHTS Assay for Iinhibitors of HIV-1 Budding by Blocking the Interaction of PTAP/TSG101; Fluorescence polarization, FITC-PTAP peptide / Tsg101 binding; Potency, µM (series often up to 115 µM), inactives show top-dose activity change, negative = inhibition, usual class: inhibitors; 340,000 tested, under 10 active; Tumor susceptibility gene 101 protein (Homo sapiens), Q99816; active means well fitted inhibition curve with a large enough effect in the main read-out, with a control signal flat, not every such curve was filed as active; inconclusive means small, poorly fitted or top-dose-only effect, or effect the other way, or a change in a side signal; inactive means no such curve, though single readings can be large or run the other way; further: % of control where 0% means no effect
Target sequence (Q99816 whole entry, looked up): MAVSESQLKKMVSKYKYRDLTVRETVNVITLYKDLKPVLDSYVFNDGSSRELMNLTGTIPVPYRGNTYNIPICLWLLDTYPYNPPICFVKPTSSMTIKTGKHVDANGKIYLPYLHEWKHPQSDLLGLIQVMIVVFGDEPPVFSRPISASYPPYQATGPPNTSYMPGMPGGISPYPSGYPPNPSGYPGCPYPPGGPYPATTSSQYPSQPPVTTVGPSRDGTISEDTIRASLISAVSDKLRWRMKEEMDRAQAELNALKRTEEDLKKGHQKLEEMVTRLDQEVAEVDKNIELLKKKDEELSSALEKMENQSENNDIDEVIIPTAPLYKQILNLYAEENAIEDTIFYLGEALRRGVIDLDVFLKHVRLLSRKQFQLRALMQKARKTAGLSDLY
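Fluorescence polarization binding of Tsg101 binding domain (10 uM final) to FITC-labeled PTAP peptide (50 nM final) in HEPES pH 7.5 buffer with NaCl, Tween 20, EDTA, TCEP. Compounds added before peptide; binding 20 min at RT.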
* marks the source's active call; other numbers are inactive results; i = inactive; ? = inconclusive; / = not tested or not shown; [ ] = dose if it differs, or a comment. Most compounds without a hit are left out; they make up all but 6.6% or so of the library. Unless noted, the call rests on the fitted dose curve; in most records, active means well fitted curve in the direction sought with a large enough effect; inconclusive means small, poorly fitted or top-dose-only effect, or another doubt; inactive means no such curve, though single readings can be large; an effect the other way counts as inactive or inconclusive. Potency means the concentration at half of the fitted maximal effect.

SMILES | RGS4 inhibitor | KB-3-1 tox | MCF10A rereplic | KB-V1 MDR tox | SW480 rerep | PTAP TSG101 blk
CC1CCN(c2ccc(S(=O)(=O)NC3=NCCCCC3)cc2[N+](=O)[O-])CC1 | 12% | ? | 17% | 21µM* | -11% | -4%
O=C(NCc1ccc2c(c1)CCN2C(=O)c1ccc(F)cc1)c1ccc(Br)o1 | 7% | ? | / | 2.6µM* | / | /
CC(SC1=NS(=O)(=O)c2ccccc21)C(=O)O (stereo unspecified) | 9% | i | / | i | / | /
CCOc1ccc(C(=O)N(CN2CCCC2=O)c2ccccc2)cc1 | -8% | i | 2% | i | 3% | -6%
CCC1CCCCN1C(=O)c1ccc([N+](=O)[O-])o1 (stereo unspecified) | 26% | i | 18µM* | i | 93% | -5%
O=C(NCc1ccccc1Cl)c1ccc2c(c1)N(Cc1ccccc1)C(=O)CS2 | -11% | / | / | / | / | /
CC(C)(C)OC(=O)N1CCC(c2c(C(=O)Nc3ccc4c(c3)OCCO4)cnn2-c2ccc(F)cc2F)CC1 | -9% | i | / | i | / | /
Cc1cc(C)cc(N2C(=O)CSC23C(=O)N(CC(=O)NC2CCCCC2)c2ccccc23)c1 (stereo unspecified) | -10% | ? | / | i | / | /
CCOc1ccc(S(=O)(=O)n2cc(-c3ccccc3)c(N)n2)cc1 | 4% | i | -6% | i | -1% | 1%
Cc1cccc(/N=C/c2nc(-c3ccccc3Br)oc2O)n1 | -2% | i | -17% | i | 4.1µM* | 3%
Cc1ccc2sc(-c3ccc(NC(=O)c4cc(-n5cnnc5)ccc4Cl)cc3)nc2c1 | -16% | ? | 2.6µM* | i | 15µM* | -3%
Cc1cc(-c2nc3cccnc3s2)ccc1NS(=O)(=O)c1ccc2c(c1)OCCO2 | 28% | i | 5.2µM* | i | ? | 0%
O=C(Nc1ccc(Br)cc1)c1ccc(F)c(S(=O)(=O)N2CCc3ccccc32)c1 | 23% | / | / | / | / | /
Ic1ccc(/C=C2\C=Cc3ccccc32)cc1 | / | i | / | i | / | /
COc1ccc(C(=O)NC(=S)N2CCN(c3ccccc3O)CC2)cc1 | ? | i | -5% | 21µM* | 3% | -2%
O=C(NCCN1CCOCC1)c1cc2c(=O)n3ccccc3nc2n1Cc1ccccc1 | -8% | i | 16µM* | i | 21µM* | -7%
Cc1ccc(-n2[nH]c(C)c(/C=N/c3ccccn3)c2=O)cc1 | -9% | ? | -8% | i | -2% | -1%
Cc1ccc(NC(=O)c2ccc([N+](=O)[O-])s2)cc1S(=O)(=O)N1CCOCC1 | -40% | 18µM* | 1% | i | ? | -4%
NNC(=O)/C(=N/Nc1ccccc1)S(=O)(=O)c1ccc(Cl)cc1 | -13% | 18µM* | ? | i | ? | 1%
Cc1ccc(S(=O)(=O)N(CC(=O)N2CCc3ccccc3C2)c2ccc(C)c(C)c2)cc1 | -12% | i | / | i | / | /
CCOCCc1nn2c(=O)cc(COC(=O)c3ccccc3Br)nc2s1 | 3% | i | / | i | / | /
CCOc1cc(/C=C2\COc3ccccc3C2=O)ccc1OCC(=O)N(C)C | -31% | i | 15µM* | ? | 15µM* | -6%
COc1ccc(S(=O)(=O)c2c(Nc3c(C)cccc3C)sc(C(=O)c3ccc(F)cc3)c2N)cc1 | -11% | 5.8µM* | / | ? | / | /
Cc1ccc(SCCNC(=S)Nc2ccccc2)cc1 | -5% | i | 9% | i | 0% | -7%
Cc1ccc(NC(=O)C2C3CC4OC(=O)C2C4C3)cc1Cl (stereo unspecified) | -13% | i | 3.7µM* | i | 1% | -9%
SMILES | RGS4 inhibitor | KB-3-1 tox | MCF10A rereplic | KB-V1 MDR tox | SW480 rerep | PTAP TSG101 blk
COc1cccc(NC(=O)C2CCN(S(=O)(=O)c3c(C)noc3/C=C/c3cccs3)CC2)c1 | 8% | / | / | / | / | /
COc1cc(CNCCc2c[nH]c3ccccc23)ccc1OCc1ccc(F)cc1 | -4% | i | ? | 5.2µM* | ? | -1%
CCCCn1nc(NC(=O)CC)c2cc3cc(OC)ccc3nc21 | -1% | i | 26µM* | i | 21µM* | 0%
O=C1NC(=S)S/C1=C/c1ccc(N2CCOCC2)o1 | ? | i | ? | i | ? | ?
Cc1ccc(-c2onc(C)c2C)cc1S(=O)(=O)NCc1cccs1 | 32% | / | / | / | / | /
CC(C)NC(=O)C1CCN(C(=O)c2cc3sccc3n2Cc2ccc(Cl)cc2)CC1 | 4% | ? | / | ? | / | /
O=C(CN1C(=O)c2cccnc2Oc2ccc(Cl)cc21)NCCCN1CCCCC1 | 4% | i | / | i | / | /
O=C1/C(=C\c2cc([N+](=O)[O-])ccc2O)SC(=S)N1Cc1ccc(Cl)cc1 | ? | ? | ? | 23µM* | -8% | ?
COc1ccc([N+](=O)[O-])cc1NCc1ccccc1C | -6% | i | 5.8µM* | i | ? | -11%
Cc1oc2ncn(CC(C)C)c(=O)c2c1C(=O)NCCCN1CCC(C)CC1 | 16% | i | / | i | / | /
O=C1CC(N(Cc2cccs2)C(=O)Nc2ccccc2)C(=O)N1c1ccc(Cl)cc1 (stereo unspecified) | -34% | i | 16% | 18µM* | ? | -3%
Cc1cccc(N2CCN(C(=O)c3[nH]c(C(F)(F)F)nc3-c3ccccc3)CC2)c1C | / | 2.3µM* | / | ? | / | /
CCc1nnc(SCc2ccc(OC)cc2)c2cc3sc(C)cc3n12 | -5% | / | / | / | / | /
C=C1C=C(C(F)F)n2ncc(C(=O)NCc3ccc(OC)cc3)c2N1 | / | i | / | i | / | /
CCOC(=O)c1c(-c2ccccc2Cl)csc1NC(=O)CSc1nc(C)cc(=O)[nH]1 | -5% | i | ? | ? | 23µM* | 2%
CCCC(=O)NC(c1ccccc1OC)c1ccc2cccnc2c1O (stereo unspecified) | -20% | ? | 17% | ? | ? | -2%
